Data from PubChem BioAssay AID1159580 (chemical genetic matrix, 2015).
About 2,000 (36%) of roughly 5,500 compounds were called active. About 18% were inconclusive and are not listed. Cut-off read from the data, not from the text of the source: active = normalized growth mostly below about 0.91 (no sharp cut-off); inconclusive = no clear call, values can overlap the other calls; inactive = mostly above about 0.92. The list shows a part of the results.

Assay: chemical genetic growth profiling, strain panel (AID 1159580);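 note: tested at 20 µM; growth read once vehicle control cultures reached saturation at 30 °C; 1 = growth at the plate median or of vehicle wells; lower values mean less growth of the strain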
Settings: growth OD
[1] = S. cerevisiae deletion strains, locus YDL101C, strain DUN1, hits give low values
[2] = S. cerevisiae deletion strains, locus YHR030C, strain SLT2, hits give low values

Measured: normalized growth

O=S(=O)(c1ccc(Cl)cc1)c1cc(C(F)(F)F)cc(C(F)(F)F)c1
inactive: S. cerevisiae deletion strains, locus YAL013W, strain DEP1, hits give low values 0.978 | S. cerevisiae deletion strains, locus YBR229C, strain ROT2, hits give low values 0.983 | S. cerevisiae deletion strains, locus YCL061C, strain MRC1, hits give low values 1 | [1] 1.01 | S. cerevisiae deletion strains, locus YDR150W, strain NUM1, hits give low values 1.01 | S. cerevisiae deletion strains, locus YEL061C, strain CIN8, hits give low values 0.963 | S. cerevisiae deletion strains, locus YGR078C, strain PAC10, hits give low values 0.988 | S. cerevisiae deletion strains, locus YGR229C, strain SMI1, hits give low values 0.98 | [2] 0.988 | S. cerevisiae deletion strains, locus YHR087W, strain rtc3, hits give low values 0.986 | S. cerevisiae deletion strains, locus YJL187C, strain SWE1, hits give low values 0.984 | S. cerevisiae deletion strains, locus YJR043C, strain POL32, hits give low values 0.989 | S. cerevisiae deletion strains, locus YJR075W, strain HOC1, hits give low values 0.957 | S. cerevisiae deletion strains, locus YLR039C, strain RIC1, hits give low values 0.954 | S. cerevisiae deletion strains, locus YLR058C, strain SHM2 (second series), hits give low values 0.987 | S. cerevisiae deletion strains, locus YLR085C, strain ARP6, hits give low values 0.935 | S. cerevisiae deletion strains, locus YLR262C, strain YPT6, hits give low values 0.964 | S. cerevisiae deletion strains, locus YML094W, strain GIM5, hits give low values 0.978 | S. cerevisiae deletion strains, locus YMR219W, strain ESC1, hits give low values 0.974 | S. cerevisiae deletion strains, locus YMR263W, strain SAP30, hits give low values 1 | S. cerevisiae deletion strains, locus YNL128W, strain TEP1, hits give low values 0.972 | S. cerevisiae deletion strains, locus YNL153C, strain GIM3, hits give low values 1.01 | S. cerevisiae deletion strains, locus YNL298W, strain CLA4 (second series), hits give low values 1.03 | S. cerevisiae deletion strains, locus YNL322C, strain KRE1, hits give low values 0.952 | S. cerevisiae deletion strains, locus YNR030W, strain Alg12, hits give low values 0.955 | S. cerevisiae deletion strains, locus YOL006C, strain TOP1, hits give low values 0.97 | S. cerevisiae deletion strains, locus YPL055C, strain LGE1, hits give low values 1.03 | S. cerevisiae deletion strains, locus YPL241C, strain CIN2, hits give low values 0.992 | S. cerevisiae deletion strains, locus YPR135W, strain CTF4, hits give low values 1.08 | S. cerevisiae strains, strain wild type, hits give low values 0.976

O=S(=O)(Nc1cc(Cl)c(Cl)cc1Cl)c1cc(C(F)(F)F)cc(C(F)(F)F)c1
active: [2] 0.71 | S. cerevisiae deletion strains, locus YLR113W, strain HOG1, hits give low values 0.818 | S. cerevisiae deletion strains, locus YPL256C, strain CLN2, hits give low values 0.813
inactive: S. cerevisiae deletion strains, locus YAR019C, strain CDC15, hits give low values 0.957 | S. cerevisiae deletion strains, locus YBL105C, strain PKC1, hits give low values 0.956 | S. cerevisiae deletion strains, locus YBR135W, strain CKS1, hits give low values 0.961 | S. cerevisiae deletion strains, locus YBR136W, strain MEC1, hits give low values 0.954 | S. cerevisiae deletion strains, locus YBR160W, strain CDC28, hits give low values 0.946 | S. cerevisiae deletion strains, locus YDL017W, strain CDC7, hits give low values 0.959 | S. cerevisiae deletion strains, locus YDL028C, strain MPS1, hits give low values 0.962 | [1] 0.972 | S. cerevisiae deletion strains, locus YDL108W, strain KIN28, hits give low values 0.966 | S. cerevisiae deletion strains, locus YDL132W, strain cdc53, hits give low values 0.963 | S. cerevisiae deletion strains, locus YDL214C, strain PRR2, hits give low values 0.924 | S. cerevisiae deletion strains, locus YDR052C, strain DBF4, hits give low values 0.941 | S. cerevisiae deletion strains, locus YDR054C, strain cdc34, hits give low values 0.953 | S. cerevisiae deletion strains, locus YDR226W, strain ADK1, hits give low values 0.956 | S. cerevisiae deletion strains, locus YDR477W, strain SNF1, hits give low values 0.919 | S. cerevisiae deletion strains, locus YER123W, strain YCK3, hits give low values 0.882 | S. cerevisiae deletion strains, locus YER133W, strain GLC7, hits give low values 0.937 | S. cerevisiae deletion strains, locus YFL009W, strain cdc4, hits give low values 0.959 | S. cerevisiae deletion strains, locus YFL029C, strain CAK1, hits give low values 0.955 | S. cerevisiae deletion strains, locus YFR003C, strain YPI1, hits give low values 0.964 | S. cerevisiae deletion strains, locus YFR019W, strain FAB1, hits give low values 0.916 | S. cerevisiae deletion strains, locus YFR028C, strain CDC14, hits give low values 0.958 | S. cerevisiae deletion strains, locus YGR040W, strain KSS1, hits give low values 0.9 | S. cerevisiae deletion strains, locus YGR052W, strain FMP48, hits give low values 0.913 | S. cerevisiae deletion strains, locus YGR092W, strain DBF2, hits give low values 0.892 | S. cerevisiae deletion strains, locus YHR079C, strain IRE1, hits give low values 0.897 | S. cerevisiae deletion strains, locus YHR082C, strain KSP1, hits give low values 0.899 | S. cerevisiae deletion strains, locus YHR205W, strain SCH9, hits give low values 0.946 | S. cerevisiae deletion strains, locus YIL147C, strain SLN1, hits give low values 0.963 | S. cerevisiae deletion strains, locus YJL095W, strain BCK1, hits give low values 0.963 | S. cerevisiae deletion strains, locus YJL128C, strain PBS2, hits give low values 0.969 | S. cerevisiae deletion strains, locus YJL157C, strain FAR1, hits give low values 0.892 | S. cerevisiae deletion strains, locus YJR016C, strain ILV3, hits give low values 0.968 | S. cerevisiae deletion strains, locus YJR066W, strain TOR1 (second series), hits give low values 0.92 | S. cerevisiae deletion strains, locus YJR066W, strain TOR1, hits give low values 0.976 | S. cerevisiae deletion strains, locus YKL048C, strain ELM1, hits give low values 0.906 | S. cerevisiae deletion strains, locus YKL067W, strain YNK1, hits give low values 0.935 | S. cerevisiae deletion strains, locus YKL101W, strain HSL1, hits give low values 0.902 | S. cerevisiae deletion strains, locus YKL193C, strain SDS22, hits give low values 0.963 | S. cerevisiae deletion strains, locus YKL203C, strain TOR2, hits give low values 0.955 | S. cerevisiae deletion strains, locus YLR133W, strain CKI1, hits give low values 0.903 | S. cerevisiae deletion strains, locus YLR403W, strain SFP1, hits give low values 0.916 | S. cerevisiae deletion strains, locus YML070W, strain DAK1, hits give low values 0.911 | S. cerevisiae deletion strains, locus YMR001C, strain CDC5, hits give low values 0.96 | S. cerevisiae deletion strains, locus YMR205C, strain PFK2 (second series), hits give low values 0.954 | S. cerevisiae deletion strains, locus YMR277W, strain FCP1, hits give low values 0.963 | S. cerevisiae deletion strains, locus YNL006W, strain LST8, hits give low values 0.966 | S. cerevisiae deletion strains, locus YNL020C, strain ARK1, hits give low values 0.89 | S. cerevisiae deletion strains, locus YNL161W, strain CBK1, hits give low values 0.962 | S. cerevisiae deletion strains, locus YNL183C, strain NPR1, hits give low values 0.916 | S. cerevisiae deletion strains, locus YNL207W, strain RIO2, hits give low values 0.948 | S. cerevisiae deletion strains, locus YNL222W, strain SSU72, hits give low values 0.962 | S. cerevisiae deletion strains, locus YNL307C, strain MCK1 (second series), hits give low values 0.874 | S. cerevisiae deletion strains, locus YOL078W, strain AVO1, hits give low values 0.959 | S. cerevisiae deletion strains, locus YOL136C, strain PFK27, hits give low values 0.871 | S. cerevisiae deletion strains, locus YOR061W, strain CKA2, hits give low values 0.93 | S. cerevisiae deletion strains, locus YOR119C, strain RIO1, hits give low values 0.983 | S. cerevisiae deletion strains, locus YOR231W, strain MKK1, hits give low values 0.913 | S. cerevisiae deletion strains, locus YOR329C, strain SCD5, hits give low values 0.963 | S. cerevisiae deletion strains, locus YPL031C, strain PHO85, hits give low values 0.917 | S. cerevisiae deletion strains, locus YPL153C, strain RAD53, hits give low values 0.921 | S. cerevisiae deletion strains, locus YPL204W, strain HRR25, hits give low values 0.881 | S. cerevisiae deletion strains, locus YPL209C, strain IPL1, hits give low values 0.952 | S. cerevisiae deletion strains, locus YPR025C, strain CCL1, hits give low values 0.962 | S. cerevisiae deletion strains, locus YPR106W, strain ISR1, hits give low values 0.946 | S. cerevisiae deletion strains, locus YPR111W, strain DBF20, hits give low values 0.944 | S. cerevisiae deletion strains, strain NNK1, hits give low values 0.956 | S. cerevisiae deletion strains, strain TSCII, hits give low values 0.956
